Our source for the PBM binding z-score values is the supplement of paper PMC6555819.

This experiment has as its system VDR:RXRa (NR concentration 270 nM, RXRa partner concentration 90 nM). The experiment in a line: PBM binding z-score (relative to random genomic background probes); higher = stronger binding; sequences stand for … in GC…GCGATTGACAGCGTAGAATGAAGG
How it is done:
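Protein-binding microarray (Agilent 4x180K custom design, double-stranded 60-nt probes: 5' GC cap, 34-nt variable region, 24-nt constant primer region; full probe sequence given). Purified or IVT nuclear receptor:RXRα heterodimers (3:1 NR:RXRα, mostly 270:90 nM) or homodimers were incubated for 1 h in PBS with 2% milk and no ligand, then detected with Alexa488 antibodies. Fluorescence from o1-orientation probes (~5 replicates averaged) was converted to z-scores against 500 random hg19 background probes. Variable regions are seed direct-repeat (DR0–DR5) sites, all their single-nucleotide variants and half-site ablations.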
As for CGTCCAAGGTCAAAGGTCAGTCAAGAGATGACGG, the PBM binding z-score came out at 6.84.
In the case of ACAGACAGGTGTTGAAGGTAACTCAGGCTATCAT, the PBM binding z-score is -0.203.
To GCTCGGAGGACAAGGTCGGAGCTTTGTCCGTAGA belongs -0.159.
As for ATCTCTAGGTAAAAGTTCAGTTAATCCCGAGGAT, the PBM binding z-score is 1.44.
Take CGAACGAGGGCATGAGTTGATAGCAAATGCCGAT: the PBM binding z-score worked out at 1.43.
The value for CCTAGCAGGCCAATCTGGGTCAGTCAAGGCTTGA was -0.258.
The value for GCTCGTAGATCAAGGTTAAGAAAGACTAAGCTAA was -0.0501; that for GCTAGCAGGCCATTTGGGTCACTCACTGACGGGC was 0.766; that for TTACCAAGGTGAGCTGAAGTCGTTGATCCAACTC was -0.383.
The value for AGAACGAAGGCACGCTGAGTTGATAGCAGAGTAG was -0.487; that for ATCTCTAGGTAAAGTTGAGTGAAAGATCGATAGA was 0.152; that for GCGACTGGGGCAAAGCAGGCTACCATAAGGTTGG was -0.662.
In the case of CATACAGGGTCAGCTAGGCCAGATTAGGGACGGC, the PBM binding z-score worked out at 3.94.
The sequence ATCTCTATGTAAAAGTTCAGTGAATCCCGAGGAT returned a PBM binding z-score of 1.2.
To CCAGACAGGTGAAACGTAACTCAGTCTGGTACGC belongs -0.217; to ACAGACAGGTGAGGAAGGTAACTCAGGCTATCAT, 0.159.
For CCAGAGAGGTGAAAGGTAACTCAGTCTGGTACGC, the PBM binding z-score was found to be 1.64.
Regarding CTCGAAACGTCGTGCTCAGGTGAGTATACCAAAC, the PBM binding z-score was -0.365.
TCTGCTAGGTCAACGATGGTCAGGTAATCTGCTA displayed a PBM binding z-score of 1.78.
On to CCTAGTTGGACAGGAGGTCACACACCGGATATGA, for which the PBM binding z-score amounted to 3.69.
To TCTAGTTGGTCAAAGGTCACACACTCGAAATGCG belongs 5.37; to CTCGAAAGGTCGTGATCAGGTGAGTATACCAAAC, 3.22.
To CCGACTGGGGCAGAAAGGTTACCAAACCATCCGG belongs 0.877.
On to GTACCAAGGTGAATAAGTCGTTGATGAGTAGGCG, for which the PBM binding z-score is 0.0767.
To CGTACTGGGCCAAAGGTCATTGATTCCAATGCTC belongs 5.07; to CCTCGGAGAACAGAAGGTCAGAGCTGTCCGCTTT, 1.03.
GCTAGCAGGCCATTTGGGTCACTTAATGACGGGC had a PBM binding z-score of 0.902.
Turning to AGTCAAAGTACACTAGGTAACGTAAGATTCAGCT, the PBM binding z-score was -0.00797.
The value for TGGAGTAGGTTACCAATGGGGCATTCAGCTTTCT was 0.293; that for CCGACTGGGGCATAACGTTACCATAAGCCAGCCC was -0.52.
The value for ACTAGCGGGCCAAGGGTCACTCAAGATTAGTCCG was 2.66; that for AGAACGAGGGGACGCTGAGTTGATAGCAGAGTAG was 0.464.
The value for TAGCCTACGTCATTGGGCCAGTATAGTACGCATC was -0.617.
As to GGCACGAGGGCAAGTTGATAGCAGAGTTTGATGG, the PBM binding z-score was 0.599.
The value for TCTTGTAGATCACAGGTTAAGAAAGCCGAAGCCT was 0.396; that for CGAACTAGGTCAAGGACTGTGAATCTCCGCACGC was 1.17; that for CCTAACGGGTCACTCCAGGTTATAGCATCGGAGT was 3.7.
Turning to TGTCAAGGTTCAAAGGTAACGTAAGTATCCACAC, the PBM binding z-score was determined as 4.59.
As to AGAATGAGGTTAACATCAGGGAAACAGAATACAT, the PBM binding z-score was found to be 1.75.
Take TCATATAGGCAATACAGGTGAAAGTCGGCATCTA: the PBM binding z-score worked out at 0.582.
